# Reference: PubChem BioAssay (EPA / NIEHS)
# “And” between values parts separate entries of the source, which are not always exact repeats. Equal values may be shown once. Results filed as inconclusive are left out. The source made the active and inactive calls. How the source made its calls: active means hit-call score of the fitted dose curve at least 0.9, where 1 is the maximum; inconclusive means response in the unintended direction; inactive means score below 0.9.
# Target: Nuclear receptor subfamily 4 group A member 2 (Homo sapiens) (UniProt P43354)
# Test: ATG_NURR1_TRANS: Attagene TRANS-FACTORIAL HepG2 Assay for human Nuclear Receptor Related Protein 1 (NURR1) (AID 2282985)
# Details: HepG2 Attagene TRANS reporter, mRNA readout
# Description: ATG_TRANS is a cell-based, multiplexed-readout assay that uses HepG2, a human liver cell line, with measurements taken at 24 hours after chemical dosing in a 24-well plate.ATG_NURR1_TRANS is one of 30 assay component(s) measured or calculated from the ATG_TRANS assay. It is designed to make measurements of mRNA induction, a form of inducible reporter, as detected with fluorescence intensity signals by Reverse transcription polymerase chain reaction (RT-PCR) and Capillary electrophoresis technology.Data from the assay component ATG_NURR1_TRANS was analyzed into 1 assay endpoint. This assay endpoint, ATG_NURR1_TRANS, was analyzed in the positive analysis fitting direction relative to DMSO as the negative control and baseline of activity. Using a type of inducible reporter, measures of mRNA for gain-of-signal activity can be used to understand the reporter gene at the transcription factor-level as they relate to the gene NR4A2. Furthermore, this assay endpoint can be referred to as a primary readout, because this assay has produced multiple assay endpoints where this one serves a reporter gene function. To generalize the intended target to other relatable targets, this assay endpoint is annotated to the nuclear receptor intended target family, where the subfamily is orphan.
# Human liver HepG2 cells are transiently transfected with multiple reporter transcription units (MRTUs) in 6-well plates using FuGene 6 reagent (Roche; 3 ml FuGene/1 mg DNA). The MRTU constructs are regulated by a cis-regulating element (promoter). […] A major difference between the CIS and TRANS system is that in CIS activities of endogenous TFs are measured, whereas the TRANS assay evaluates changes in activities of exogenous, chimeric NR-Gal4 proteins. […] At the end of 24 hour incubation, total RNA was isolated using TriZol reagent (Invitrogen). The isolated RNA is then reverse-transcribed using oligo(dT) primer and Mo-MLV reverse transcriptase (Invitrogen) with DNAse I (Ambion) treatment for 30 min. The one-tenth of the produced cDNA was amplified by PCR using Taq DNA polymerase (Invitrogen) and two reporter sequence-specific primers. The PCR products were fluorescently labeled by primer extension with 6-arboxyfluorescein (6-FAM) 5'-labeled reporter sequence-specific primer (2 min at 95 C, 20 s at 68 C and 10 min at 72 C) and these products were digested with 5U of HpaI (New England Biolabs) for 2h at 37 C. The fragments were purified using Qiaquick PCR columns (Qiagen), analyzed on an ABI 3130xL genetic analyzer (Applied Biosystems) with peak positions identified by using a set of X-rhodamine (ROX)-labeled MapMarker1000 molecular weight standards (BioVentures). The raw capillary electrophoresis data was processed using Attagraph software (Attagene).
# Sequence of Nuclear receptor subfamily 4 group A member 2 (Homo sapiens) (P43354 whole entry, looked up): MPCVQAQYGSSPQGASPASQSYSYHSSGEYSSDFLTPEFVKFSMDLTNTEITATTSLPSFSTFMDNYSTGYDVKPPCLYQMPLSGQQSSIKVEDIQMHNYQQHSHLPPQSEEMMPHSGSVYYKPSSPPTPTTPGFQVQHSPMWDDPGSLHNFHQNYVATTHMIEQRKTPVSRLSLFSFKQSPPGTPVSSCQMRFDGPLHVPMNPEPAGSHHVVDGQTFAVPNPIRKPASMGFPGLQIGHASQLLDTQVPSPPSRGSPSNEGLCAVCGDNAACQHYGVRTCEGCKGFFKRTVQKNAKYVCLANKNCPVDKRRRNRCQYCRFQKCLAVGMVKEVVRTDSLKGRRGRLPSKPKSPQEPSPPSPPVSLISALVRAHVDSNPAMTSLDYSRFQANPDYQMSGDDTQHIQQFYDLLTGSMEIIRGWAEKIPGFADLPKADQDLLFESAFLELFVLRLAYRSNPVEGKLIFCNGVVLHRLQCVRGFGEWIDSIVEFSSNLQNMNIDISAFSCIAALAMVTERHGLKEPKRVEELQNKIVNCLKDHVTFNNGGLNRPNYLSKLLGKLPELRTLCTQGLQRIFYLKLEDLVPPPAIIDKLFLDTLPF
SMILES,outcome,AC50
O=C1OC2(c3ccccc31)c1cc(Br)c(O)c(Br)c1Oc1c2cc(Br)c(O)c1Br,inactive,–
c1ccc2cc3c(ccc4ccccc43)cc2c1,inactive,–
CCCCCCC(=O)O,inactive,–
CCCCCCCC(=O)O,inactive,–
Cc1cc(CCN2CCN(c3nsc4ccccc34)CC2)cc2c1NC(=O)CC2(C)C,inactive,–
C=C(C)C(=O)OCCC(F)(F)C(F)(F)C(F)(F)C(F)(F)C(F)(F)C(F)(F)F,inactive,–
CCC(C)(C)C1CCC(O)CC1 (stereo not given),inactive,–
CCCCCCCCOC(=O)CCCCCCCCC(=O)OCCCCCCCC,inactive,–
CC#C[C@]1(O)CC[C@H]2[C@@H]3CCC4=CC(=O)CCC4=C3[C@@H](c3ccc(N(C)C)cc3)C[C@@]21C,inactive,–
COc1cc(CCC(=O)CC(=O)CCc2ccc(O)c(OC)c2)ccc1O,inactive,–
COCC(C)O (stereo not given),inactive,–
Oc1cccc(O)c1,inactive,–
OCCC(F)(F)C(F)(F)C(F)(F)C(F)(F)C(F)(F)C(F)(F)C(F)(F)C(F)(F)F,inactive,–
CN1CCN(c2ccccc2/C=C2\SCCN(c3ccc(Cl)c(Cl)c3)C2=O)CC1,inactive,–
CC(C)(C)c1cccc(C(C)(C)C)c1O,inactive,–
Cc1oc(-c2ccccc2)nc1CCOc1ccc(C[C@H](Nc2ccccc2C(=O)c2ccccc2)C(=O)O)cc1,–,19.9 µM (active)
CCN(CC)CCNc1ccc(CNC=O)c2sc3ccc(OC)cc3c(=O)c12,–,0.771 µM (active)
CC[C@H](C)[C@@H](C(=O)O)n1sc2ccccc2c1=O,inactive,–
CCCCCCCCCCCCCC[N+](C)(C)C,–,26.9 µM (active)
OC1CCC(C2CCCCC2)CC1 (stereo not given),inactive,–

SMILES,outcome,AC50
Oc1cc2ccccc2c2ccccc12,inactive,–
CN(C)C=O,–,7.38 µM (active)
CC(C)(C)c1cc(C(C)(C)C)c(O)c(C(C)(C)C)c1,–,431 nM (active) and 1.32 µM (active)
CCCOc1sc(C(=O)N2CCC(c3cc(CN)ccc3F)CC2)c(C)c1Br,inactive,–
NCC(F)(F)C(F)(F)C(F)(F)C(F)(F)C(F)(F)C(F)(F)C(F)(F)F,inactive,–
CCCCCCCCC(=O)O,inactive,–
O=C(O)c1ccccc1C(c1ccc(O)cc1)c1ccc(O)cc1,inactive,–
ClC1=C(Cl)C(Cl)(Cl)C(Cl)=C1Cl,inactive,–
CCCCC[C@H](O)CC(=O)CCc1ccc(O)c(OC)c1,inactive,–
O=C(O)Cc1cc(I)c(Oc2cc(I)c(O)c(I)c2)c(I)c1,–,23.6 µM (active)
CC[C@H](c1ccc(O)cc1)[C@@H](CC)c1ccc(O)cc1,inactive,–
O=c1c(-c2ccc(O)cc2)coc2cc(O)ccc12,inactive,–
Cc1ccc(S(=O)(=O)O)c(C)c1,inactive,–
O=[N+]([O-])c1ccc(O)cc1,inactive,–
CCCCCCCCCCCCc1ccccc1S(=O)(=O)O,inactive,–
COC(=O)CCCCC(=O)OC,inactive,–
NC(=O)N(O)[C@@H]1C=C[C@H](Oc2cccc(Oc3ccc(F)cc3)c2)C1,inactive,–
CC1=C(/C=C/C(C)=C/C=C/C(C)=C/C(=O)O)C(C)(C)CCC1,–,57.2 nM (active) and 278 nM (active)
C[C@@H]1C[C@H]2[C@@H]3CCC4=CC(=O)C=C[C@]4(C)[C@@]3(F)[C@@H](O)C[C@]2(C)[C@@]1(O)C(=O)COP(=O)(O)O,inactive,–
O=C(/C=C/c1ccc(O)cc1)CC(=O)/C=C/c1ccc(O)cc1,inactive,–
